AMA1 RON2 block – qHTS for Inhibitors of AMA1-RON; Towards Development of Antimalarial Drug Lead: Primary Screen; AlphaScreen AMA1-biotinylated RON2 peptide binding; Potency, µM (top dose mostly 58.2 µM), for inactives: at the top dose activity change, negative = inhibition, most hits filed as inhibitors; 360,000 tested, 0.2% active;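 also: potency is read from the fitted curve at half-maximal effect; 0% = vehicle wells and -100% = peptide control; nearly all actives have a fitted effect of over 45% in size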
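AMA1 (3D7) with his tag at 25 nM final met compounds first, then biotinylated RON2 peptide at 25 nM; detection used donor plus acceptor beads, 10 µg/mL apiece, read by AlphaScreen after 30 min at room temperature.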
SARS PLP yeast – qHTS of Yeast-based Assay for SARS-CoV PLP; AID 485353, 2010; Potency, µM (highest dose often 32.9 µM), inactives show at the highest dose activity, positive = growth rescue, usual class: activators; 330,000 tested, 0.19% active; S. cerevisiae expressing SARS-CoV PLpro, growth rescue; calls by dose curve; also: potency is read from the fitted curve at half-maximal effect; 0% is about no effect; nearly all actives have a fitted effect of over 55% in size
Cycloheximide cs – Cycloheximide Counterscreen for Small Molecule Inhibitors of Shiga Toxin | cell reporter, cycloheximide protein synthesis inhibition counterscreen | max response, % | 300,000 tested, 12% active | AID 2314, 2010; in the data active = max response mostly above about 13%, no sharp cut-off; inactive = mostly below about 14%; also: read at 38.3 µM for the half of the compounds with a filed dose; 0% is about no effect
Pf growth 96h – Primary qHTS for delayed death inhibitors of the malarial parasite plastid, 96 hour incubation. P. falciparum luciferase reporter growth, 96 h. Potency, µM (series often up to 28.7 µM), inactives show at the top dose activity change, negative = inhibition, hits mostly inhibitors. 320,000 tested, 6.9% active. AID 504834, 2011; also: potency is read from the fitted curve at half-maximal effect; % is scaled to controls: 0 for no effect and ±100 for the full control effect
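Cell-based qHTS: luciferase-tagged P. falciparum in erythrocytes (2% hematocrit, 0.05% parasitemia final) incubated with compounds for 96 hours, 37 C, 5% CO2; luciferase detection reagent then added and luminescence measured.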
Pf growth 48h – Primary qHTS for delayed death inhibitors of the malarial parasite plastid, 48 hour incubation; P. falciparum luciferase growth in erythrocytes, 48 h; Potency, µM (highest dose often 28.7 µM), without a hit: at the highest dose activity change, negative = inhibition, hits mostly inhibitors; 310,000 tested, 5.9% active; also: potency is read from the fitted curve at half-maximal effect; % is scaled to controls: 0 for no effect and ±100 for the full control effect
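Firefly luciferase activity from engineered P. falciparum reports growth; inhibitors lower the luminescent signal. Cultures contained 2% hematocrit erythrocytes at 0.1% final parasitemia.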
Shiga inhibitor – A qHTS for Small Molecule Inhibitors of Shiga Toxin. Vero cells, Shiga toxin protein synthesis inhibition reporter. inhibition, % at 38.7 µM. 290,000 tested, 9.2% active; in the data active = inhibition mostly above about 28%, no sharp cut-off; inactive = mostly below about 43%; also: 0% is about no effect
The depositor's hits bear a star; ? = inconclusive; nt = not tested or not shown; [ ] = another dose, or the depositor's remark. Only some compounds are listed: those with a hit (about 19% of all), similar ones and a draw of the others. Unless noted, calls follow the shape of the dose curve; as a rule, active = well fitted curve in the direction sought with a large enough effect; inconclusive = small, poorly fitted or top-dose-only effect, or another doubt; inactive = no such curve, though single readings can be large; an effect the other way counts as inactive or inconclusive.

SMILES | AMA1 RON2 block | SARS PLP yeast | Cycloheximide cs | Pf growth 96h | Pf growth 48h | Shiga inhibitor
CCC(C(=O)Nc1ccc(S(=O)(=O)N2CCN(C)CC2)cc1)c1ccccc1 (stereo not drawn) | -12% | nt | nt | nt | nt | nt
C/C(=C(/CCO)SS/C(CCO)=C(\C)N(C=O)Cc1cnc(C)nc1N)N(C=O)Cc1cnc(C)nc1N | nt | nt | nt | ? | -7% | nt
COc1cccc(NC(=O)Nc2ccc3c(c2)nc(C)n3C)c1 | -8% | -1% | 26* | 41% | 111% | 58*
CCn1c(=O)cc(SCC(=O)N(C)Cc2ccccc2)c2ccccc21 | 3% | -7% | -6 | ? | nt | -16
COC(=O)C(c1ccccc1Cl)N1CCc2sccc2C1 (stereo not drawn) | nt | nt | -5 | 11µM* | ? | -6
Cc1cccc2nc(Cn3c(=O)n(CCC(=O)NCc4ccco4)c(=O)c4ccccc43)cc(=O)n12 | 12% | nt | nt | nt | nt | nt
Cc1ccc2c(c1)N(CCC(=O)NC1CCCCC1C)C(=O)CO2 (stereo not drawn) | 1% | -2% | -6 | ? | 25% | -3
CCCOCC(O)CCc1n[nH]c(=S)n1-c1ccccc1 (stereo not drawn) | -6% | 0% | -1 | 153% | 2% | -19
Cc1ccc([C@H]2N[C@]3(CCCN(Cc4ccc(Br)cc4)C3=O)[C@H]3C(=O)N(Cc4ccccc4)C(=O)[C@@H]23)cc1 | -12% | nt | nt | nt | nt | nt
CC(C)=C(C#N)c1nc2ccccc2s1 | 4% | -4% | 17 | nt | 15% | -2
COC(=O)C(CN)c1c[nH]c2ccc(OC)cc12 (stereo not drawn) | nt | nt | 1 | -15% | 0% | 1
COc1ccc(CNC(=O)[C@@H](NC(=O)C2CCN(C(=O)[C@@H](N)CC(C)C)CC2)C(C)C)cc1 | 1% | 2% | -5 | -7% | -13% | -7
COc1ccc(-n2nc(C(=O)Nc3ccc4c(c3)OCO4)c3ccccc3c2=O)cc1 | -7% | 0% | 10 | 3% | 10µM* | -26
COc1cccc(N/C=C/C(=O)c2ccc(Cl)cc2)c1 | -5% | -5% | 63* | -2% | 285% | 92*
Cc1ccc(/C(N)=N/OC(=O)c2ccc(C)cc2Cl)cc1 | 7% | -86% | 80* | 2% | -58% | 26*
O=S(=O)(CCc1nc2ccccc2s1)c1ccc2ccccc2c1 | 1% | -20% | 32* | -5% | nt | 118*
O=C(O)/C=C/c1cn(-c2ccccc2)nc1-c1ccccc1 | 8% | 0% | 14 | 5.9µM* | 16% | 20
O=C(CN1CCCCCC1)Nc1ccccc1Oc1ccccc1 | -23% | 3% | 1 | 6% | -10% | 34
COC(=O)NCC(c1ccco1)N1CCN(c2ccccc2)CC1 (stereo not drawn) | -14% | -2% | -4 | 36% | 18% | -9
CCC(CC)C(=O)c1c[nH]c(C(=O)N2CCN(c3ccccc3)CC2)c1 | -1% | 1% | -3 | -3% | -3% | -8
CC(=O)c1ccc(OCc2cc(C(=O)NC(C)Cc3ccccn3)no2)cc1 (stereo not drawn) | 20% | -6% | 1 | 27% | -3% | -4
Cc1noc(C(=O)Nc2ccc(F)c(Cl)c2)c1Cl | -5% | 4% | 29* | 233% | 65% | 30*
CCc1ccc(CNc2ccc3c(c2)ncn3C)cc1 | -17% | -8% | 25* | ? | 148% | 73*
COc1ccc(S(=O)(=O)N2CCN(C(=O)CC3CC4CCC3C4)CC2)cc1 (stereo not drawn) | 15% | -1% | nt | ? | -83% | nt
CCN(C(=O)CSc1nnc(NCc2ccccc2)s1)C1CCS(=O)(=O)C1 (stereo not drawn) | 4% | 0% | 6 | ? | 15% | 26
SMILES | AMA1 RON2 block | SARS PLP yeast | Cycloheximide cs | Pf growth 96h | Pf growth 48h | Shiga inhibitor
CSc1ccccc1NC(=O)c1cc(C)on1 | -3% | 2%[6.58 µM] | 45 | 67% | nt | 99
CCOc1ccc(NC(=O)C2CCN(S(C)(=O)=O)CC2)cc1 | 22% | -4% | -3 | 12µM* | -5% | nt
COc1ccc(S(=O)(=O)N2CCN(C(=O)c3ccc4ccccc4n3)CC2)cc1 | -11% | -3% | nt | ? | ? | nt
COc1ccc(CCNc2ncccc2C#N)cc1OC | -1% | 1% | 44* | 125% | 131% | 88*
Cc1ccc2oc(/N=C(\N)NC(=O)C(C)(C)C)nc2c1 | 56% | 0% | 27* | -16% | -88% | 32
CCCOC(=O)CCn1c(=S)oc2ccccc21 | 2% | 10% | 39* | 10% | 12% | 76*
O=C(NS(=O)(=O)c1ccc2ccc(S(=O)(=O)NCCSc3ccccc3)cc2c1)c1cccc2ccccc12 | 3% | nt | nt | nt | nt | nt
Cc1ccc(Cn2c(=N)c(C(=O)NC3CCCCC3)cc3c(=O)n4ccccc4nc32)cc1 | -1% | -3% | -2 | 2.9µM* | 4.1µM* | -3
C=CCc1c(NCCO)nc(C)[nH]c1=O | -1% | -1% | 20* | ? | 45% | 32
O=C1CCN(Cc2nc(-c3ccc(Cl)cc3)no2)CCN1 | -2% | 0% | 5 | 10µM* | 20% | 29
CCn1nnc(NC(=S)NC(=O)c2ccc(-c3cccc(Cl)c3)o2)n1 | 72% | -7% | 5 | -9% | -6% | 12
COc1ccc(C)cc1NC(=O)C1CCCN1C(=O)OCc1ccccc1 (stereo not drawn) | -1% | 0% | -2 | ? | 10µM* | -9
CCc1cccc(C)c1NC(=O)CCN1C(=O)NC(C)(C)C1=O | -3% | -5% | nt | -1% | 9% | nt
CCC(=O)N1CCc2cc(Br)cc(S(=O)(=O)N3CCCC(C(=O)NC(C)(C)C)C3)c21 (stereo not drawn) | 0% | -1% | 13 | ? | 1.2µM* | 21
CCOc1ccc2nc(Cl)c(/C=C/C(=O)c3ccco3)cc2c1 | -11% | -2% | 16 | nt | -3% | 26
COc1cc(OC)cc(C2=Cc3ccccc3C(CC(=O)c3ccco3)N2c2ccc(-c3cncnc3)cc2)c1 (stereo not drawn) | -8% | nt | nt | nt | nt | nt
Cc1ccc(-n2nnnc2Sc2nc([N+](=O)[O-])nn2C)c(C)c1 | 0% | nt | nt | nt | nt | nt
